Here are results for six compounds from PubChem BioAssay.

Calls of active or inactive are those of the source.

In test [1] the test system is PRMT1 (protein arginine N-methyltransferase 1). The test can be described thus: small molecules binding arginine methyltransferase PRMT1 – biochemical, small-molecule microarray, 635 nm fluorescence, primary screen (AID 1088).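 Also: binding of Prmt1 protein to compounds spotted on small-molecule microarray slides.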 To be noted: higher = more signal.
Test [2] is described as follows: growth effects on S. cerevisiae YJM789 – YJM789 clinical isolate, OD600, 24 h, basal, primary screen (AID 1089).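 Also: growth of clinical yeast isolate S. cerevisiae YJM 789 seeded 1000 cells per well; test concentration not given here.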 To be noted: higher = more signal, called active from +8 up or from −8 down.
A short description of test [3]: S. pombe growth modifiers, basal conditions – strain 972, OD600, 24 h, no modulator, primary screen (AID 1090).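 Also: basal condition with compound alone and no growth modifier present; test concentration not given here.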 To be noted: S. pombe 972 growth, higher = more signal, called active from +8 up or from −8 down.
Test [4] is described as follows: budding yeast growth modifiers under rapamycin – strain BY4716, OD600, 96 h, primary screen (AID 1091). Also: test concentration not given here. Particulars: S. cerevisiae BY4716 + rapamycin, higher = more signal, called active from +8 up or from −8 down.
The target of test [5] is Torsin-1A-interacting protein 2 (Homo sapiens) (UniProt Q8NFQ8). Kind of test: small molecules binding lysate-expressed LULL1 – cell lysate, human LULL1 lysate, 635/667 nm fluorescence, primary screen (AID 1092).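 Also: probe is lysate of COS7 cells overexpressing human LULL1; score merges per-feature 667 nm fluorescence with signal-to-noise.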 Particulars: small-molecule microarray, hLULL1 lysate binding, 635 nm fluorescence; higher = more signal.
Torsin-1A-interacting protein 2 (Homo sapiens), sequence (Q8NFQ8 whole entry, looked up): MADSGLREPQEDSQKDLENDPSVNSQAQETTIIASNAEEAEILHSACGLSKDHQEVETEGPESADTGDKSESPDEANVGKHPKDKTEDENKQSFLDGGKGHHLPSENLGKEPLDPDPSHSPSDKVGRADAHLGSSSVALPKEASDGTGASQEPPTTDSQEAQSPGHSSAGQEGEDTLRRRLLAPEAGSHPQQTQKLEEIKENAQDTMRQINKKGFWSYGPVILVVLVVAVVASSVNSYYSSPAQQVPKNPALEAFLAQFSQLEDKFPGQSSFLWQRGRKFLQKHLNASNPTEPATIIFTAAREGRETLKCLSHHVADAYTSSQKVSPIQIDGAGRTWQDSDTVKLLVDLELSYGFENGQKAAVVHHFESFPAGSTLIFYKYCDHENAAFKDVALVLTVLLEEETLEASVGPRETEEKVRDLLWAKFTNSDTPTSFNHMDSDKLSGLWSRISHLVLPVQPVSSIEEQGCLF
Test [6] in a line: optical density change of DRC41 E. coli – strain DRC41, OD650, 24 h, E. coli filamentation project, primary screen (AID 1093).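 Also: MC1000 strain lacking acrAB efflux and sulA so SOS filamentation is blocked; test concentration not given here.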 To be noted: E. coli DRC41 growth, higher = more signal, called active from +8 up or from −8 down.
The nature of test [7]: probe aLefty2 binding to arrayed compounds – biochemical, biotinylated probe, 635/667 nm fluorescence, primary screen (AID 1094).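 Also: score merges spot fluorescence near 667 nm with spot signal-to-noise ratio.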 Particulars: small-molecule microarray, higher = more signal.
Test [8] relates to Noggin (protein binding on small-molecule microarray). The test can be described thus: small molecules binding Noggin protein – biochemical, 635/667 nm fluorescence, primary screen (AID 1095).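 Also: score merges 667 nm feature fluorescence with signal to noise over triplicate slides.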 Particulars: 635 nm fluorescence, higher = more signal.
For test [9], the target named is Neurogenic locus notch homolog protein 3 (Homo sapiens) (UniProt Q9UM47). Kind of test: small molecules binding NOTCH3 protein – biochemical, 635/667 nm fluorescence, primary screen (AID 1096). Particulars: small-molecule microarray, 635 nm fluorescence, higher = more signal.
Neurogenic locus notch homolog protein 3 (Homo sapiens), sequence (Q9UM47 whole entry, looked up): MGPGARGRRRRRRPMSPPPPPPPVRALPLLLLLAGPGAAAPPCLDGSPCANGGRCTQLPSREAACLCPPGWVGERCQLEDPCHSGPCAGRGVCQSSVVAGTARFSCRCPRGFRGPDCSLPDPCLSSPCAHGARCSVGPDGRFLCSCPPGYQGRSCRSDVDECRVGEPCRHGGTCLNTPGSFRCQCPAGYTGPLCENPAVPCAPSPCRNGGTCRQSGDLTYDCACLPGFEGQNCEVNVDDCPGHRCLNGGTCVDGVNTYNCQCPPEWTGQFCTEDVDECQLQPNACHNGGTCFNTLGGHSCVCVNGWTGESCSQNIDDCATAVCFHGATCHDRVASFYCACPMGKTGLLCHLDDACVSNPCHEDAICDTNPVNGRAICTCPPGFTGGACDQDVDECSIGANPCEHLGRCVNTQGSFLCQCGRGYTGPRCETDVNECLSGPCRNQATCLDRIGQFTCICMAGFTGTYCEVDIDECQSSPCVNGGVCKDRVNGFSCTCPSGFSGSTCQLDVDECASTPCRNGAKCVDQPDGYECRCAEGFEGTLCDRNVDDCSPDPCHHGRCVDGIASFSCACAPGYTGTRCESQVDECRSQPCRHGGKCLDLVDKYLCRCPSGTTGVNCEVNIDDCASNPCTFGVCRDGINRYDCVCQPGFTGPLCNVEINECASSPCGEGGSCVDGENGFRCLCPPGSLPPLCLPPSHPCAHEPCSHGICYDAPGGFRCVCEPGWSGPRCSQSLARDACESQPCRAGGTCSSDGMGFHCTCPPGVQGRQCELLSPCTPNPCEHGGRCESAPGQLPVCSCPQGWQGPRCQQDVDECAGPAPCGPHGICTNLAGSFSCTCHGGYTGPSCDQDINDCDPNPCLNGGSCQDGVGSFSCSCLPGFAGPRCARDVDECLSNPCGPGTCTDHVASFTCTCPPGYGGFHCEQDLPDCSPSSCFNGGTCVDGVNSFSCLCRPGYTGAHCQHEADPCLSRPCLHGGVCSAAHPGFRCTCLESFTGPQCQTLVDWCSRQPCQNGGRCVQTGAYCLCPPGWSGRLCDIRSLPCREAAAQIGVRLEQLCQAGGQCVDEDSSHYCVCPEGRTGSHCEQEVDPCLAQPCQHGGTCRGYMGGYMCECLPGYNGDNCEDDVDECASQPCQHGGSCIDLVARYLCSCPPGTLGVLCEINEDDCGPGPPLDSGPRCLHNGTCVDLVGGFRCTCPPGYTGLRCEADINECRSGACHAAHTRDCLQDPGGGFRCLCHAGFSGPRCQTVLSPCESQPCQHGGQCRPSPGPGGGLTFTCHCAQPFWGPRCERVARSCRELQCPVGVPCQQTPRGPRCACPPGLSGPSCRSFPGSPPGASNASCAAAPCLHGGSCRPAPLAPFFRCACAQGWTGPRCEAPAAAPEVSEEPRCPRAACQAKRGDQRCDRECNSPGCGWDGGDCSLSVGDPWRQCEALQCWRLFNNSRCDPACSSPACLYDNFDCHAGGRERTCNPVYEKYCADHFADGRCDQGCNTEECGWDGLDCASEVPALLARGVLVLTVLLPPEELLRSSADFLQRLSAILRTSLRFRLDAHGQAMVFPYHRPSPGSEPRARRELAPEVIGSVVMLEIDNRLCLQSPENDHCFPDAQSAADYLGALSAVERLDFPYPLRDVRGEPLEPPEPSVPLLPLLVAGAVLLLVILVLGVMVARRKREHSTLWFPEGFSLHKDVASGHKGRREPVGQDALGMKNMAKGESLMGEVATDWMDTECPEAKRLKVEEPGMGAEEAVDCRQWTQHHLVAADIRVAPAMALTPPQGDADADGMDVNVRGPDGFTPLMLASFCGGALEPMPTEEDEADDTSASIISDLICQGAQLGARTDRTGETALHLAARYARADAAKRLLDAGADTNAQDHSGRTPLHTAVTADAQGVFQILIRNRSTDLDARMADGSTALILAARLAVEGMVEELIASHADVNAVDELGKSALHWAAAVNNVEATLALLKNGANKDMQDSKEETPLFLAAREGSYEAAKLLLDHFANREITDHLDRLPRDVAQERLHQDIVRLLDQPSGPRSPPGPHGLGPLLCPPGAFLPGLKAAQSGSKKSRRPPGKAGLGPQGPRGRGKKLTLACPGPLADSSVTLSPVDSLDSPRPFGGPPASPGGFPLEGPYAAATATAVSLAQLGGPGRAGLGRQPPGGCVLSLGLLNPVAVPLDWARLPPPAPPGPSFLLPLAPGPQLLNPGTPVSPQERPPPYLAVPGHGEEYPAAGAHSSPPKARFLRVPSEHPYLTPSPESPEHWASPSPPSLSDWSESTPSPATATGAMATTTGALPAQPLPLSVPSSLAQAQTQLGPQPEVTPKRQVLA
Test [10] can be described thus: probe aEGFR binding to arrayed compounds – biochemical, biotinylated probe, 635/667 nm fluorescence, primary screen (AID 1097).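 Also: probe is a biotinylated anti-EGFR antibody binding compounds printed on slides; score combines fluorescence near 667 nm and signal to noise of each spot.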 Particulars: small-molecule microarray, higher = more signal.
Test [11] relates to Plasmodium falciparum Sir2 (PF13_0152, Sir2A). Kind of test: Plasmodium falciparum Sir2A binding compounds – biochemical, small-molecule microarray, 635 nm fluorescence, primary screen (AID 1098).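 Also: score merges spot fluorescence intensity with its signal-to-noise ratio.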 Particulars: fluorescence 635 nm, higher = more signal.
Test [12] in a line: probe aDKK1 binding to arrayed compounds – biochemical, biotinylated probe, 635/667 nm fluorescence, primary screen (AID 1099).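 Also: score merges 667nm spot fluorescence with signal to noise across triplicate slides; reference of the scale not given here.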 Particulars: small-molecule microarray, higher = more signal.
A short description of test [13]: probe aCHRDL2 binding to arrayed compounds – biochemical, biotinylated probe, 635/667 nm fluorescence, primary screen (AID 1100). Particulars: small-molecule microarray, higher = more signal.
A short description of test [14]: change in splice reporter luminescence, either direction, cell-based, HEK293, spliceosome inhibition project, primary screen (AID 1101).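 Also: HEK293 cells carrying a splicing-competent luciferase reporter gene; test concentration not given here.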 To be noted: HEK293 splicing luciferase reporter, 24 h, higher = more signal, called active from +8 up or from −8 down. In general terms: In a reporter assay the amount or activity of a reporter protein is the signal.
The target in test [15] is Fibroblast growth factor 10 (Homo sapiens) (UniProt O15520). The test can be described thus: compounds binding fibroblast growth factor 10 – biochemical, small-molecule microarray, 635 nm fluorescence, primary screen (AID 1102). Particulars: FGF10 binding, fluorescence 635 nm, higher = more signal.
Fibroblast growth factor 10 (Homo sapiens), sequence (O15520 whole entry, looked up): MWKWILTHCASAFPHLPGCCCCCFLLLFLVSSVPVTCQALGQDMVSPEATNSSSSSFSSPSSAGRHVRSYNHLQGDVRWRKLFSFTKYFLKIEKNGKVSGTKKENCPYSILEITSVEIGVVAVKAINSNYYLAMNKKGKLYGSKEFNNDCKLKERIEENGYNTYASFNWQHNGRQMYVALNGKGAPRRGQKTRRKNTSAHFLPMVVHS
The test system of test [16] is glycogen synthase kinase-3 (GSK3A per assay name; protocol says GSK3B). Kind of test: compounds binding glycogen synthase kinase-3 – biochemical, small-molecule microarray, 635 nm fluorescence, GSK3A, primary screen (AID 1103). Also: the record names both GSK3A and GSK3B. Particulars: fluorescence 635 nm, higher = more signal.
In test [17] the target is Epidermal growth factor receptor (Homo sapiens) (UniProt P00533). The test can be described thus: compounds binding epidermal growth factor receptor – biochemical, small-molecule microarray, 635 nm fluorescence, primary screen (AID 1104).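 Also: score merges 667 nm emission intensity with spot signal to noise over triplicate slides.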 Particulars: EGFR binding, higher = more signal.
Epidermal growth factor receptor (Homo sapiens), sequence (P00533 whole entry, looked up): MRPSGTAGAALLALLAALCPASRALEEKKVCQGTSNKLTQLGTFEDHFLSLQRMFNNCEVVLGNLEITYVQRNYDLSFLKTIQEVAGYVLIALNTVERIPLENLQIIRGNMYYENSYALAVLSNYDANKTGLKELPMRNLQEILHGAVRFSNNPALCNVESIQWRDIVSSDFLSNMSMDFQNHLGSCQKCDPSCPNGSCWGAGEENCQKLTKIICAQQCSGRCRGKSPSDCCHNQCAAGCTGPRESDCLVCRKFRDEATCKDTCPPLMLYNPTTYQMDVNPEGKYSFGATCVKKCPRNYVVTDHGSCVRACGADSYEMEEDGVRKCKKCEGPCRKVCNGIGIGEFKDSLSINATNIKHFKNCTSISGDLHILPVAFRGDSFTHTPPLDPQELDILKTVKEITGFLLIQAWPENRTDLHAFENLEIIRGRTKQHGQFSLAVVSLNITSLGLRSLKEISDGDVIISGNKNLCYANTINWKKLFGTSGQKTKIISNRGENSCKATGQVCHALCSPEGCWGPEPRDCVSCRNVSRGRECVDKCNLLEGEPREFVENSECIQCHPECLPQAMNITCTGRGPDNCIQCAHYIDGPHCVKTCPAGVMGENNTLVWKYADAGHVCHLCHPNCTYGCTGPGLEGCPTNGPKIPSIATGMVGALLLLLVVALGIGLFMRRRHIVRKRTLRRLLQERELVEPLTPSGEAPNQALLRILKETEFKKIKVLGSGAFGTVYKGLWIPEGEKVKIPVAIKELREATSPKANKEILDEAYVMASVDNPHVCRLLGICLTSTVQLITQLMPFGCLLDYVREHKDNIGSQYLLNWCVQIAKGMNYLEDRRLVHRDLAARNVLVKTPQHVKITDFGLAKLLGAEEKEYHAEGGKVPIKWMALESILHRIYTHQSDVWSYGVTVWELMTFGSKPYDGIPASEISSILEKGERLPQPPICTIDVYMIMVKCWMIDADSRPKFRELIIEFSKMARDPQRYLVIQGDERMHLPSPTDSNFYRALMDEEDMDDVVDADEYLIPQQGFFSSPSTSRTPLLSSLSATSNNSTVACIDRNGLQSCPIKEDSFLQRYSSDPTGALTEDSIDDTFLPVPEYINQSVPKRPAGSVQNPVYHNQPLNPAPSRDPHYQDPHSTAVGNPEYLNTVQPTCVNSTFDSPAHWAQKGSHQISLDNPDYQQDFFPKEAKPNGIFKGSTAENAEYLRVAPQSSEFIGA
Test [18] concerns the target Follistatin-related protein 3 (Homo sapiens) (UniProt O95633). The test can be described thus: compounds binding follistatin-related protein 3 – biochemical, small-molecule microarray, 635 nm fluorescence, primary screen (AID 1105).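 Also: score merges emission near 667 nm and signal to noise per printed spot across three slides.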 To be noted: FSTL3 binding, higher = more signal.
Test [19] has as its target Dickkopf-related protein 1 (Homo sapiens) (UniProt O94907). Kind of test: small molecules binding DKK1 protein – biochemical, small-molecule microarray, 635 nm fluorescence scan, primary screen (AID 1106).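 Also: score merges emission near 667 nm with signal to noise over three replicate slides.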 Particulars: higher = more signal.
Test [20] concerns Inhibin beta A chain (activin A). Kind of test: small molecules binding activin A – biochemical, small-molecule microarray, 635 nm fluorescence scan, primary screen (AID 1107).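 Also: mouse activin A protein probed at 4.33 µg/mL on printed slides; score merges bound-protein fluorescence near 667 nm with spot signal-to-noise.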 To be noted: INHBA, higher = more signal.

Follistatin-related protein 3 (Homo sapiens), sequence (O95633 whole entry, looked up): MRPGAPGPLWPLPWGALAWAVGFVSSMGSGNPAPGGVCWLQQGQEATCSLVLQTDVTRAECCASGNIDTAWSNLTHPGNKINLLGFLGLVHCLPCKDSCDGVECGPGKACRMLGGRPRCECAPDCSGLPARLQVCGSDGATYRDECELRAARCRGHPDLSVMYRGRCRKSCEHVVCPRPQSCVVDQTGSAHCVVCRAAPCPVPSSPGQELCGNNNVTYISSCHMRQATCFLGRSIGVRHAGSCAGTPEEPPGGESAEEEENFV
Dickkopf-related protein 1 (Homo sapiens), sequence (O94907 whole entry, looked up): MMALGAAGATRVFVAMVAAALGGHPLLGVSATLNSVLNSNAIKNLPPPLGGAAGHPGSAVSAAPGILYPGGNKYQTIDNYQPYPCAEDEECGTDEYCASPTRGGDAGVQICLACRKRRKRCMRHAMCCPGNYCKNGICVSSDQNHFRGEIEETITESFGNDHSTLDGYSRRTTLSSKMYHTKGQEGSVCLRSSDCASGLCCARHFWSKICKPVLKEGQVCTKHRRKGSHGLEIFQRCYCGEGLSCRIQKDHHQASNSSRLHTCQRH

Take `C=CC[C@@H]1C=C[C@H](ON=C(C)CCC(=O)OC[C@H]2O[C@H](c3ccccc3)C=C[C@@H]2Oc2ccc(OC)cc2)[C@@H](CO)O1`: the composite z-score in test [1] is 0.12; in [5], -0.177; in test [7], -0.209; in test [8] it was 0.185; in [9] it was -1.3; in test [10], -0.172. For the same compound, the composite z-score is 0.892 in test [11]; -0.347 in test [12]; -0.524 in [13]; -0.196 in test [15]; -0.855 in [16]; -0.382 in test [17]. Moreover, the composite z-score in test [18] was -0.532; in test [19], 0.0305; in test [20] it was 0.837. The z-score is 0.0343 (inactive) in test [2]; -0.212 (inactive) in test [3]; 0.261 (inactive) in test [4]; 0.358 (inactive) in test [6]; -0.393 (inactive) in [14].
As for `CO[C@@H]1C=CCC(=O)N[C@@H](C)C(=O)OC[C@@H](OC)[C@H](C)CCCC(=O)OC[C@H]1C`, the composite z-score in test [1] is 1.44; in [5], -2.13; in test [7], -0.153; in [8], 1.91; in test [9], -1.04; in test [10], -0.0485. The composite z-score in test [11] is 1.55; in [12], -0.352; in test [13], -1.05; in [15], 0.473; in [16], 0.0516; in [17] it was 1.08. Further, the composite z-score in [18] was determined as 1.22; in [19], 1.64; in test [20] it was 1.23. The z-score is -0.465 (inactive) in test [2]; -0.111 (inactive) in test [3]; -1.17 (inactive) in [4]; 0.976 (inactive) in [6]; -0.646 (inactive) in [14].
On to `C=C(C)C(=O)OCC1CN2[C@@H](CC[C@@H](C)[C@@H]2c2ccc(Br)cc2)C(=O)O1` (stereo not given in full), for which the composite z-score in test [1] was 0.855; in test [5] it was 0.734; in test [7], -0.118; in test [8], 0.172; in [9], 0.947; in test [10] it was -0.128. For the same compound, the composite z-score was 0.299 in [11]; -0.201 in test [12]; -0.118 in test [13]; 0.237 in test [15]; 0.363 in [16]; -0.202 in [17]. The values for the composite z-score in [18], in test [19] and in [20] were 0.0267, 0.147 and -0.0608, respectively. Moreover, the z-score in test [2] is 0.275 (inactive); in test [3], -0.369 (inactive); in [4], -0.427 (inactive); in test [6], -0.166 (inactive); in test [14] it was 0.411 (inactive).
In the case of `COC(=O)CC=C[C@@H](C)[C@@H](C=NO[C@@H](C)c1cc(-c2c(C)cc(C)cc2C)no1)NS(=O)(=O)c1ccc(C)cc1`, the composite z-score is -0.84 in test [1]; -0.227 in test [5]; 0.0221 in test [7]; -2.2 in test [8]; -2.03 in [9]; -0.224 in test [10]. For the same compound, the composite z-score is -0.775 in test [11]; 0.437 in test [12]; 0.969 in [13]; -1.93 in test [15]; -1.46 in [16]; -1.16 in test [17]. Further, the composite z-score is -1.83 in [18], -2.26 in test [19] and 0.178 in test [20]. Also, the z-score in test [2] is -0.0649 (inactive); in test [3], 0.679 (inactive); in test [4], 0.905 (inactive); in test [6], -0.881 (inactive); in test [14], -1.4 (inactive).
Turning to `CCCCC#C[C@@H]1C=C[C@H](Oc2cc(OC)c(OC)c(OC)c2)[C@@H](COC(=O)OCC)O1`, the composite z-score is 0.314 in test [1]; -0.16 in test [5]; -0.209 in test [7]; 0.229 in test [8]; -0.208 in [9]; -0.162 in [10]. Also, the composite z-score in test [11] is 0.589; in [12], -0.328; in [13], -0.619; in test [15] it was 0.306; in test [16] it was -0.682; in test [17] it was 0.0389. For the same compound, the composite z-score was -0.203 in test [18], 0.514 in [19] and 0.444 in [20]. The z-score is 0.635 (inactive) in test [2]; -2.19 (inactive) in [3]; 0.398 (inactive) in [4]; 0.934 (inactive) in test [6]; -0.696 (inactive) in test [14].
On to `CCOC(=O)C1=NO[C@]2(C=C(Br)C3(OCCCO3)[C@H]3O[C@H]32)C1`, for which the composite z-score in test [1] was -0.365; in test [5] it was 0.141; in [7], -0.244; in test [8], -0.519; in test [9], -0.862; in [10], 0.0214. The composite z-score in [11] was -0.695; in test [12], -0.32; in test [13], -0.274; in [15] it was 0.18; in [16], -0.512; in test [17], -0.203. The composite z-score in [18] is -0.425; in [19], -0.123; in test [20], 0.549. Also, the z-score in [2] was -0.658 (inactive); in test [3], -1.06 (inactive); in test [4], -0.155 (inactive); in test [6], 0.874 (inactive); in test [14], 0.437 (inactive).
